Assay outcomes from PubChem.
ELG1 repair inh = ELG1-dependent DNA repair inhibition | HEK293T ELG1-luciferase reporter, luminescence, 16 h; DNA damage induced by 5-fluorouridine | Potency, µM (doses to about 46.1 µM), without a hit: at the highest dose activity change, negative = inhibition, most hits filed as inhibitors | 2.3% of 330,000 active; also: % is scaled to controls: 0 for no effect and ±100 for the full control effect; nearly all actives have a fitted effect of over 55% in size
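Reporter activity after DNA damage by 5-fluorouridine is monitored. Compound-treated cells incubate 16 hr at 37 °C, then ONE-Glo is added for 30 min before luminescence reading.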
FLuc counter = inhibits or activates purified firefly luciferase, miR-21 counter-screen; purified FLuc, Km substrates, luminescence inhibition; P08659; Potency, µM (series often up to 57.5 µM), without a hit: at the highest dose activity change, negative = inhibition, most hits filed as inhibitors; 6.9% of 360,000 active; AID 588342;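 also: plate controls were vehicle for no effect and reference inhibitor for full effect; nearly all actives have a fitted effect of over 55% in size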
Target sequence (P08659 whole entry, looked up): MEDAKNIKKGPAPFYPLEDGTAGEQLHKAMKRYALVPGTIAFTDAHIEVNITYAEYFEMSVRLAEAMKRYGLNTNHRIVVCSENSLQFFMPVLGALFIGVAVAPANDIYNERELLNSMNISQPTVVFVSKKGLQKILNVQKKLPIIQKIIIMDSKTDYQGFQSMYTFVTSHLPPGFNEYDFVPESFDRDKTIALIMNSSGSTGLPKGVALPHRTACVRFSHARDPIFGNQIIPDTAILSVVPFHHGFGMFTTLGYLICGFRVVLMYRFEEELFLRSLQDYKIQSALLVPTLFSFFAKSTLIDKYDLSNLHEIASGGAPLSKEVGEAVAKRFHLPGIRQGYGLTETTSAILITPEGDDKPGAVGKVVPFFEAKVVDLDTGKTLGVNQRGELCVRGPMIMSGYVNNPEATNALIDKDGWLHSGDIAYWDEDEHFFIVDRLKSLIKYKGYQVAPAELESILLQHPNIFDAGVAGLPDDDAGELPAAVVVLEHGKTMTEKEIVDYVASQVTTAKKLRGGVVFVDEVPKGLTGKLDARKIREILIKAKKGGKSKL
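Biochemical qHTS of compounds, final roughly 60 µM downward over six points, against 10 nM purified firefly luciferase using Km concentrations of substrates (10 uM D-luciferin, 10 uM ATP) in Tris acetate pH 7.5 buffer; luminescence output.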
NPC1 promoter act = NPC1 promoter activation; Huh7 NPC1 promoter luciferase reporter, 24 h; Potency, µM (top dose mostly 9.22 µM), inactives show at the highest dose activation, most hits filed as activators; 2.4% of 320,000 active; also: % of control where 0% means no effect; nearly all actives have a fitted effect of over 60% in size
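Luminescence from an NPC1 promoter-driven luciferase reporter in stably transfected Huh7 cells was measured after 24 h compound treatment at 37 °C, followed by 10 min ambient incubation with luciferase detection reagent.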
Rab9 promoter act = activators of Rab9 promoter; Huh7 Rab9 promoter-luciferase reporter, luminescence, 24 h; Potency, µM (doses to about 9.22 µM), without a hit: at the highest dose activation, negative = inhibition, most hits filed as activators; 2.8% of 320,000 active; AID 485297; also: % of control where 0% means no effect; nearly all actives have a fitted effect of over 60% in size
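Quantitative HTS format; Huh7 Rab9-luciferase reporter cells (1500/well) receive compound 2 h post-plating, incubate 24 h at 37 °C, then get luciferase reagent for 10 min before luminescence reading.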
ELG1 genotoxic = inducers of genotoxicity in HEK293T ELG1-luciferase cells. HEK293T ELG1-luciferase reporter, luminescence, 16 h. Potency, µM (doses to about 46 µM), inactives show at the highest dose activity change, positive = activation, actives largely listed as activators. 1.3% of 330,000 active. AID 504466; also: % of control where 0% means no effect; nearly all actives have a fitted effect of over 60% in size
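DMSO vehicle served as control against compound-treated ELG1-luciferase HEK293T cells; exposure lasted 16 hr at 37 °C and 5% CO2, followed by ONE-Glo luminescence detection after 30 min.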
SMN2 splice enh = increases expression of the SMN2 splice variant; HEK293 SMN2-luciferase splicing reporter, luminescence, 30-36 h; Potency, µM (doses to about 46.1 µM), inactives show top-dose activity change, positive = activation, most hits filed as activators; 2.8% of 210,000 active; also: % of control where 0% means no effect; nearly all actives have a fitted effect of over 55% in size
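qHTS luciferase splicing reporter: luminescence rises when SMN2 exon 7 is included in transfected HEK293 cells. Compound exposure lasted 30-36 h at 37C, with 4.5 mM final sodium butyrate as control, followed by a ONE-Glo read.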
An asterisk follows results filed as active; ? = inconclusive; . = no result shown; [ ] = remark or other dose. Sampled rows, rich in hits. Any-hit rate of the full collection: about 9.3%. Calls follow the shape of the dose curve; as a rule, active = well fitted curve in the direction sought with a large enough effect; inconclusive = small, poorly fitted or top-dose-only effect, or another doubt; inactive = no such curve, though single readings can be large; an effect the other way counts as inactive or inconclusive. Potency is read from the fitted curve at half-maximal effect.

SMILES | ELG1 repair inh | FLuc counter | NPC1 promoter act | Rab9 promoter act | ELG1 genotoxic | SMN2 splice enh
O=C(Nc1ccc(F)cc1F)c1ccc2c(=O)n3c(nc2c1)CCC3 | ? | 11µM* | 1.1µM* | 1.1µM* | ? | .
COc1cc(/C=N/n2nnnc2N)ccc1OCc1c(C)no[n+]1[O-] | -3% | -2% | -1% | -4% | -2% | -2%
COc1ccc(/C=C/c2cc(C(F)(F)F)on2)cc1 | ? | 6µM* | 12% | 0% | 13% | .
CC(OC(=O)c1ccc2c(c1)OCCO2)C(=O)c1ccccc1 (stereo unspecified) | ? | 0.85µM* | 0.71µM* | 0.5µM* | ? | .
Cc1ccc(CSc2nc3ccncc3n2Cc2nc(-c3ccc(Cl)cc3)oc2C)cc1 | . | ? | . | . | . | 0%
O=C(c1ccccc1-c1nc(-c2ccccc2)no1)N1CCCC1 | ? | 27µM* | -1% | -2% | 12% | ?
Cc1ccccc1-n1sc2cc(F)ccc2c1=O | ? | 11µM* | 10% | 5% | -10% | -48%
Cc1ccccc1Nc1nc(N)nc(CSc2nnnn2C)n1 | ? | ? | 3.5µM* | 2.5µM* | ? | 13µM*
O=C(CC(Nc1ccccc1Cl)C(=O)O)c1ccccc1 (stereo unspecified) | ? | 4.8µM* | -2% | 26% | 2.9µM* | -53%
COc1cc(NC(=O)c2ccc(F)cc2)c(OC)cc1NC(=O)CN1CCOCC1 | ? | -13% | -7% | -2% | -9% | -11%
O=C(CCS(=O)(=O)c1ccc(Br)cc1)N1CCN(c2ccccc2)CC1 | -15% | 1% | -1% | -3% | -1% | 5%
Cc1csc(NC(=O)c2ccco2)c1C(=O)c1ccccc1 | -1% | -3% | 0% | -3% | 8% | .
CCc1ccc(NC(=O)c2n[nH]c(=O)c3ccccc23)cc1 | ? | ? | 3.2µM* | 2.5µM* | ? | .
CC(C)Cn1c(-c2cccc(Br)c2)nc2ccccc21 | . | -17% | . | . | . | -12%
N=C1S/C(=C\c2ccccc2)C(=O)N1c1ccc(F)cc1 | 21% | 0% | -1% | -2% | 0% | 3%
CN(C(=O)COC(=O)c1c2c(nc3ccccc13)/C(=C/c1cccc([N+](=O)[O-])c1)CCC2)C1CCS(=O)(=O)C1 (stereo unspecified) | 5.8µM* | 0% | -6% | -4% | 1% | -8%
COC(=O)c1ccc(-c2noc(CN3C[C@H]4CC[C@H]3C4)n2)cc1 | ? | 21µM* | ? | ? | ? | .
CCOC(=O)c1ccc(NC(=O)c2csc3c2CCCC3)cc1 | . | ? | . | . | . | -7%
CN(CC(=O)Nc1cccc(F)c1)C(=O)c1csc2c1CCCC2 | 2% | -2% | -4% | 11% | 18% | .
Cc1c(C)c2c(OCC(=O)NCc3ccco3)cc3c(c2oc1=O)CCC(C)(C)O3 | 28% | 4% | 1% | 1% | 8% | .
COC(=O)[C@@H]1CCCN1C(=O)CCc1nnc(CCC2CCCCC2)o1 | ? | 19µM* | 28% | ? | ? | ?
Clc1ccc2[nH]c3c(NCC4CCCO4)ncnc3c2c1 (stereo unspecified) | ? | ? | 0% | 1% | -9% | .
Cc1ccc(-c2cc(-c3n[nH]c(=S)n3C)c3ccccc3n2)cc1 | ? | 11µM* | -1% | -8% | 4% | 19%
O=C(Nc1ccc(F)cc1)NC1CCCCC1 | ? | ? | ? | ? | ? | 3%
C/C=C/C=C\C(=O)Nc1cccc(C2=NOC3(C2)C[C@H](C(N)=O)N(C(=O)CC#N)C3)c1 (stereo partly specified) | 24% | ? | 9% | 1% | 4% | .
SMILES | ELG1 repair inh | FLuc counter | NPC1 promoter act | Rab9 promoter act | ELG1 genotoxic | SMN2 splice enh
COc1ccc(N=c2oc3cc(O)ccc3cc2C(=O)NCC2CCCO2)cc1 (stereo unspecified) | ? | -1% | 1% | -4% | 2% | -19%
Cc1nc(NC(=O)c2ccc(OCC(C)C)cc2)sc1Cc1ccc2c(c1)OCO2 | -6% | 21µM* | 18% | ? | -3% | -21%
CN(Cc1cn(-c2ccccc2)nc1-c1ccc(Cl)cc1)C(=O)CCC(=O)O | 16% | 11µM* | 7% | -11% | 4% | 6%
CC(C)(C)NC(=O)CN(C(=O)c1ccc(CN2CCOCC2)o1)c1ccc2c(c1)OCCO2 | 6% | 0% | 8% | 3% | 1% | 5%
Cc1nc(NCc2ccco2)c2c(C)c(C)sc2n1 | 9.2µM* | 0% | -17% | -16% | -27% | 3.2µM*
Cc1cc(C)n(CCNC(=O)c2ccco2)n1 | 2% | -2% | 2% | -7% | 4% | .
O=C(c1ccccc1)c1ccc(-c2ccc(O)cc2)cc1 | ? | 17µM* | -2% | 3.2µM* | ? | .
Cc1c(C(=O)N2CCN(c3ccc(F)cc3)CC2)sc2ncnc(N3CCN(c4ccccn4)CC3)c12 | 6.5µM* | 0% | -2% | -1% | -14% | .
O=C(N/N=C/c1ccc2ncccc2c1)c1ccco1 | ? | 1.3µM* | ? | 0.32µM* | 2.6µM* | 0.56µM*
CCCOc1cccc(C(=O)Nc2cc(-c3nc4ccccc4[nH]3)ccc2C)c1 | . | ? | . | . | . | -48%
O=Nc1ccc(NOC(=O)c2ccccc2Br)cc1 | 29% | 0.24µM* | 7% | 0% | 1% | 11%
C=C(C)c1cccc(C(C)(C)NC(=O)Nc2ccc(Cl)cn2)c1 | -17% | 1% | -6% | -1% | -3% | -25%
COc1cc(/C=C(\C#N)c2ccccn2)cc(OC)c1O | -15% | -4% | -7% | -1% | 0% | .
COc1cc(Cl)c(C)cc1NC(=O)CSc1nc2c(c(=O)[nH]1)CCCC2 | . | 2% | . | . | . | .
COc1cccc(NC(=O)CCNC(=O)c2ccccc2Cl)c1 | 23% | 5% | -1% | -2% | 2% | -22%
CCc1ccc(Oc2cc(C)nc(N)n2)cc1 | ? | 4.3µM* | 3.2µM* | 3.2µM* | ? | 10µM*
Oc1ccc(N=Nc2ccc3ccccc3c2)cc1 | ? | 1.1µM* | 3.5µM* | ? | 2.3µM* | .
COc1cc(SC)ccc1C(=O)N1CCN(c2ccccc2)CC1 | -9% | 6% | -3% | -3% | 0% | .
Cc1ccc(C(=O)NCCOc2cccc3cccnc23)cc1Cl | 7% | ? | 5% | -8% | 1% | -5%
Cn1cccc1C(=O)OCC(=O)c1cc2ccccc2o1 | ? | 12µM* | 16% | 11% | 22% | 5%
